# Results filed as inconclusive are left out. A number with no mark means an inactive call. Calls of active or inactive are those of the source. Calls follow the shape of the dose curve; as a rule, active = well fitted inhibition curve with a large enough effect; inconclusive = small, poorly fitted or top-dose-only effect, or effect the other way; inactive = flat fitted curve, though single readings scatter.
# Molecular target: Ubiquitin carboxyl-terminal hydrolase 2 (Homo sapiens) (UniProt O75604)
# Sequence (O75604 whole entry, looked up): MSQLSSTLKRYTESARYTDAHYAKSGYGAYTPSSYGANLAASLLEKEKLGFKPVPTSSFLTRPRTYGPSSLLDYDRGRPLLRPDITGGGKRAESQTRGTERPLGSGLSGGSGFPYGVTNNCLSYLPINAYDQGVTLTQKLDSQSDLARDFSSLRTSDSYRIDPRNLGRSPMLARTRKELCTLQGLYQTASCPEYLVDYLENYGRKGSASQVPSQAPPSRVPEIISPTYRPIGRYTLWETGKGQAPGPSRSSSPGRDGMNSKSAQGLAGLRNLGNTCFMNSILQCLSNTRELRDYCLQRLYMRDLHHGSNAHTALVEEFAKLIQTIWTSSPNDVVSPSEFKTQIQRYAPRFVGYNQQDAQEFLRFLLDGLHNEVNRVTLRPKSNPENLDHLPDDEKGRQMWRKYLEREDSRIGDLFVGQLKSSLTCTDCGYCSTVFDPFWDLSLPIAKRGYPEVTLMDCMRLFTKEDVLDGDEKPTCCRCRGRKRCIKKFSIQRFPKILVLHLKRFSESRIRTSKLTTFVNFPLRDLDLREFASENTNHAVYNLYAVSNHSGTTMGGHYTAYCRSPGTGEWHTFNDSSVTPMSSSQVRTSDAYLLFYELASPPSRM
# Experiment: Confirmation Assay for Inhibitors of Ubiquitin-specific Protease USP2a Using CHOP2 as the Reporter; also: nearly all actives have a fitted effect of over 55% in size;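 as to activity change, negative = inhibition: plate controls were DMSO wells for no effect and full inhibition by NEM control for full effect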
# Details: USP2 core, Ub-CHOP2 coupled reporter fluorescence; series mostly up to 38.3 µM; activity change, negative = inhibition: at the top concentration
# Outline: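 Ub-CHOP2 cleavage coupled to reporter activation was read by fluorescence after 60 min at RT, with 25 nM final Ub-CHOP2 and substrate. Enzyme (10 nM final USP2 core) first sat 30 min with compound; data were normalized to NEM and fitted to concentration-response curves.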
# Potency is read from the fitted curve at half-maximal effect.
Compound,"activity change, negative = inhibition [%]",Potency
Cc1ccc(N2CCN(C(=O)CCc3nc4ccccc4[nH]3)CC2)c(C)c1,3.5,–
O=C1CC(c2ccc(Cl)cc2)SC(N(c2ccccc2)c2ccccc2)=N1 (stereo not given),-2.06,–
Cc1noc(C)c1NC(=O)Nc1ccc2c(c1)C(=O)N([C@H](C)CO)C[C@H](C)[C@@H](CN(C)S(=O)(=O)c1ccccc1)O2,-1.29,–
C#CCOCCOCCOCCNc1nc(N2CCN(C(=O)CCCCCCCCCCNC(=O)Cn3cc(C[C@@H](C)O)nn3)CC2)nc(N2CCN(C(=O)CCCCCCCCCCNC(=O)[C@@H]([C@H](C)CC)n3cc(CCCCCN)nn3)CC2)n1,–,11.7 µM (active)
CCN=C1SC(C(=O)Nc2cccc(OCC)c2)CC(=O)N1CC (stereo not given),4.78,–
Cc1nc2cc3ccccc3cc2c(=O)[nH]1,2.06,–
COc1ccc(NC(=O)C2CC(=O)OC2c2ccccc2)cc1 (stereo not given),1.9,–
CN(c1cccc(NC(=O)Nc2cccc(Cl)c2)c1)S(C)(=O)=O,0.956,–
CC(C)n1nc(C(=O)Nc2ccccc2N2CCOCC2)c2ccccc2c1=O,0.877,–
COC(=O)c1[nH]c2ccccc2c1NC(=O)CN1CCCc2ccccc21,-0.131,–
COc1ccc2[nH]c(=O)c(CN(C3CCCCC3)C(c3nnnn3Cc3ccco3)C(C)C)cc2c1 (stereo not given),–,10.4 µM (active)
O=C(CCS(=O)(=O)c1ccc(Br)s1)NC1CCCC1,-2.3,–
COc1ccc(CCN2CC(C#N)=C3c4cc(OC)c(OC)cc4CCN3C2)cc1OC,-0.858,–
N#CC(c1ccccc1)c1ccc(C(=O)c2ccc(F)cc2)cc1 (stereo not given),3.03,–
O/N=C/c1ccccc1OCc1ccccc1F,3.9,–
CCOC(=O)Nc1nnc(CCc2ccccc2)s1,-0.956,–
O=C(NCc1ccccc1)C1CCC1,1.49,–
COc1ccc2nc(C)cc(SCC(=O)N/N=C/c3c(OC)ccc4ccccc34)c2c1,-0.136,–
Cc1ccc(S(=O)(=O)Nc2cc(C)c(O)c(S(=O)(=O)c3ccc(C)cc3)c2)cc1,5.44,–
CCC(C)(C)n1nnnc1C(c1ccc(C)cc1)N1CCCC1 (stereo not given),5.39,–

Compound,"activity change, negative = inhibition [%]",Potency
O=C(NCCN1C(=O)CSC1=O)C1CC(=O)N(c2ccccc2)C1 (stereo not given),3.9,–
Cc1c(C(=O)Nc2ccc3c4c(cccc24)CC3)cccc1[N+](=O)[O-],1.37,–
CN1CCN(Cc2c(O)ccc3c(=O)c(Oc4ccccc4Cl)c(C(F)(F)F)oc23)CC1,4.61,–
O=C(COc1ccccc1)Nc1nnc(-c2ccc(Cl)s2)o1,0.422,–
CCCOc1ccc(-c2nc(C#N)c(N3CCN(CC)CC3)o2)cc1,2.02,–
COc1ccc(OCC(=O)Nc2ccccc2OC)cc1,7.41,–
CCN(Cc1ccncc1)C(=O)c1cccs1,-0.752,–
CCOC(=O)C1CCCN(CC(=O)Nc2c(C(=O)OC)[nH]c3ccc(C)cc23)C1 (stereo not given),-1.36,–
Cc1ccc(NS(=O)(=O)c2cccc(C(=O)OCC(=O)NCc3ccco3)c2)cc1,-4.99,–
O=c1/c(=C/c2ccco2)sc2n1CN(c1cccc(Br)c1)CN=2,-1.62,–
COc1ccccc1C(=O)n1nc(-c2cccnc2)nc1NCc1ccccc1,–,5.85 µM (active)
CCOC(=O)N1CCN(C(=O)CN(c2ccc(C)c(C)c2)S(=O)(=O)c2ccccc2)CC1,-1.56,–
Nc1c(C(=O)NC2CC2)sc2nc3c(c(-c4ccco4)c12)CC/C3=C/c1ccco1,–,7.36 µM (active)
O=C(N/N=C1\CC(c2ccccc2)Oc2ccccc21)c1ccc(O)cc1 (stereo not given),1.02,–
COc1cccc(NC(=O)CSc2nncn2-c2ccccn2)c1,4.05,–
Nn1c(Nc2ccccc2)nc2ccccc2c1=O,5.37,–
O=C(CN1CCOCC1)Nc1ccc(C2CCCCC2)cc1,-3.53,–
CCCCC1NC(C(=O)O)CS1 (stereo not given),6.61,–
CCOC(=O)N1CCC(NC(=O)c2ccc(OC)c(CN3CC(=O)N4CCCC4C3=O)c2)CC1 (stereo not given),-1.63,–
O=C(NC1CCCC1)C1C2C=CC(C2)C1C(=O)N1CCOCC1 (stereo not given),4.55,–
